Source: PubChem
In the library only some 28% were active in any assay of this set; here they are far more common.
CYP2C9 activ: human CYP2C9 activators, primary screen, biochemical, luminescence; Cytochrome P450 2C9 (Homo sapiens), P11712; recombinant CYP2C9, luciferin-H conversion; stronger effect = higher value; factor 1 = untreated enzyme, 0 = blocked; activation factor at 5 µM; 96,000 tested, 1.4% active;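 active means activation factor of 2 or more for CYP2C9 at a 5 µM dose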;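 further: 0 = sulfaphenazole-blocked wells and 1 = vehicle-only wells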
CYP2C9 inh: blockers of cytochrome P450 2C9 activity – biochemical, luminescence, ADME assay, primary screen. P11712. CYP2C9 Supersomes, luciferin-H conversion. inhibition, % at 5 µM. 96,000 tested, 20% active. AID 777, 2007;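 active means blocking of liver enzyme CYP2C9 beyond about 50% at 5 µM, limit read from the data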
hDAT+cocaine: changed hDAT dopamine uptake under cocaine IC80, either direction, primary screen, cocaine antagonist project, cell-based, LLC-PK1 hDAT, [14C]-dopamine uptake, MLSMR. Sodium-dependent dopamine transporter (Homo sapiens), Q01959. B-score at 10 µM. LLC-PK1 hDAT cells, [14C]-dopamine uptake with cocaine IC80; actives deviate in either direction. 110,000 tested, 1.3% active;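 active means Z score or B-score, a plate-position-corrected score, falls beyond the plate's 99.7% confidence bounds, in either direction; inactive means both scores lie inside the 99.7% bounds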;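 further: scored against the spread of the other compound wells on the same plate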
Target sequence (Q01959 whole entry, looked up): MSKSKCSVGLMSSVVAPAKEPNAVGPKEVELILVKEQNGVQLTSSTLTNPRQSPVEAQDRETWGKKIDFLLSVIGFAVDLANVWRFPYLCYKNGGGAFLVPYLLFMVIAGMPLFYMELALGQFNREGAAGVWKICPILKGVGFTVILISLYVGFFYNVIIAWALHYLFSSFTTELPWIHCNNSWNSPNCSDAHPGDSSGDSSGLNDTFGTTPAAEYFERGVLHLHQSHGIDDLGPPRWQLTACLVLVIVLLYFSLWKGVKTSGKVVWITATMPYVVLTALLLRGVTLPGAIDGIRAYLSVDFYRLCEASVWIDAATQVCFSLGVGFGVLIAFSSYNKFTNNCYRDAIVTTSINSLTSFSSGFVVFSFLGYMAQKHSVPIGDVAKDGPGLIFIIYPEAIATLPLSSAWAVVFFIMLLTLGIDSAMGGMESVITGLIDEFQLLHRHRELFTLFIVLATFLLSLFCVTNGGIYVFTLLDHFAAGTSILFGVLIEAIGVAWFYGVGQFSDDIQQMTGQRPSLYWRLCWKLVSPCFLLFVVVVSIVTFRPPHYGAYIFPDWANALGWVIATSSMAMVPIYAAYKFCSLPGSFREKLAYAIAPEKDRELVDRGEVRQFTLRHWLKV
D1 allo mod: D1 CRE-luciferase signal change, two-sided – cell-based, HEK293 D1, dopamine EC30, D1 allosteric modulator project, primary screen | dopamine EC30 potentiation; actives deviate in either direction | B-score at 10 µM | D(1A) dopamine receptor (Homo sapiens), P21728 | 58,000 tested, 5.9% active;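 active means luminescence count or its row- and column-corrected plate score outside the 99.7% band of the plate's sample wells, on either side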
CYP2C19 inhib: blockers of cytochrome P450 2C19 activity – biochemical, luminescence, ADME assay, primary screen. inhibition, % at 5 µM. 96,000 tested, 21% active. CYP2C19 Supersomes, luciferin-H EGE luminescence, 30 min. P33261. AID 778, 2007;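 active means CYP2C19 inhibition above a set limit at 5 µM in the primary screen, cut at about 50% in these data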;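 further: plate controls were negative control wells for no effect and 2.5 mM tranylcypromine positive control for full effect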
CYP2C19 act: human CYP2C19 activators, primary screen, biochemical, luminescence | Cytochrome P450 2C19 (Homo sapiens), P33261 | recombinant CYP2C19, luciferin-H EGE luminescence; stronger effect = higher value; 0 = fully inhibited enzyme, 1 = untreated enzyme | activation factor at 5 µM | 96,000 tested, under 10 active | AID 1025, 2008;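 active means activation factor of at least 2 at 5 µM in the primary screen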;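 further: 0 = wells with 2.5 mM tranylcypromine and 1 = vehicle-only wells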
An asterisk follows results filed as active.

Results for Cc1ccc(NC2OC(CO)C(O)C(O)C2O)cc1 (configuration not stated) ?
CYP2C9 activ: 0.9; CYP2C9 inh: 11.7; hDAT+cocaine: 0.726; CYP2C19 inhib: 26.5; CYP2C19 act: 0.7

How did COC(=O)CCCCCN1C(=O)NC(C2CC2)C(C(=O)OCc2ccccc2)=C1C (configuration not stated) do in these assays?
hDAT+cocaine: 0.25

Results for CN(C)S(=O)(=O)Nc1ccc(Oc2ccccc2)cc1 ?
CYP2C9 activ: 0.1; CYP2C9 inh: 85.2*; hDAT+cocaine: 0.625; D1 allo mod: -0.0329; CYP2C19 inhib: 94.9*; CYP2C19 act: 0.1

Results for CC(C)CCn1nnnc1C(c1ccc(F)cc1)N1CCC(C(N)=O)CC1 (configuration not stated) ?
CYP2C9 activ: 0.7; CYP2C9 inh: 28.0; hDAT+cocaine: -0.216; D1 allo mod: -0.762; CYP2C19 inhib: -1.4; CYP2C19 act: 1

What do the screens show for `CC(=O)c1c(C)nn(CC(O)Cn2c3c(c4cc(C)ccc42)CCCC3=O)c1C` (configuration not stated)?
CYP2C9 activ: 0.3; CYP2C9 inh: 66.9*; hDAT+cocaine: 0.355; D1 allo mod: 0.642; CYP2C19 inhib: 54.3*; CYP2C19 act: 0.5

Results for Cc1ccc(NC(=O)C2C3C=CC4(CN(Cc5cccnc5)C(=O)C24)O3)cc1F (configuration not stated) ?
CYP2C9 activ: 1; CYP2C9 inh: 4.2; hDAT+cocaine: -0.372; D1 allo mod: -0.863; CYP2C19 inhib: 58.2*; CYP2C19 act: 0.4

What do the screens show for `CS(=O)(=O)NCCSCc1c(Cl)cccc1Cl`?
CYP2C9 activ: 0.4; CYP2C9 inh: 62.9*; hDAT+cocaine: -0.0727; CYP2C19 inhib: 25.8; CYP2C19 act: 0.7

How did COCCn1c(SCC(=O)N2CCCCC2)nc2ccccc2c1=O do in these assays?
CYP2C9 activ: 0.8; CYP2C9 inh: 22.3; hDAT+cocaine: -0.383; D1 allo mod: -0.475; CYP2C19 inhib: 23.3; CYP2C19 act: 0.8

What do the screens show for `CCOC(=O)c1ccccc1OCc1cc(/C=N/n2cncn2)ccc1OC`?
hDAT+cocaine: 1.25

What do the screens show for `Cc1ccc(C2C(C#N)=C(N)Oc3nc(-c4ccccc4)[nH]c32)o1` (configuration not stated)?
CYP2C9 activ: 0.7; CYP2C9 inh: 25.2; hDAT+cocaine: 0.0556; CYP2C19 inhib: 10.0; CYP2C19 act: 0.9

How did Cc1nc2sccn2c(=O)c1CCN1CCC(=C(c2ccccc2)c2ccc(F)cc2)CC1 do in these assays?
hDAT+cocaine: -3.54*; D1 allo mod: -3.42

How did COc1ccc(Cc2nnc(SCC(=O)c3ccccc3)o2)cc1 do in these assays?
CYP2C9 activ: 0.2; CYP2C9 inh: 78.6*; hDAT+cocaine: -0.368; D1 allo mod: -0.308; CYP2C19 inhib: 77.4*; CYP2C19 act: 0.2

How did COC(=O)c1ccc(CSc2nc3ccccc3c(=O)n2-c2ccc(OC)c(OC)c2)o1 do in these assays?
CYP2C9 activ: 0; CYP2C9 inh: 95.8*; hDAT+cocaine: 3.5*; D1 allo mod: -0.202; CYP2C19 inhib: 94.3*; CYP2C19 act: 0.1

How did CCC(=O)Nc1ccc(S(=O)(=O)Nc2cccc(C)c2)cc1OC do in these assays?
CYP2C9 activ: 1.6; CYP2C9 inh: -60.0; hDAT+cocaine: -0.875; D1 allo mod: -0.0444; CYP2C19 inhib: 71.2*; CYP2C19 act: 0.3

Results for CC(/C=C/c1ccco1)=N/NC(=O)Cc1cccs1 ?
CYP2C9 activ: 0.9; CYP2C9 inh: 12.0; hDAT+cocaine: -0.976; CYP2C19 inhib: 1.5; CYP2C19 act: 1

How did O=C(O)C1=C[C@H](c2ccc(C(F)(F)F)cc2)C[C@H](OCc2ccc(CO)cc2)O1 do in these assays?
hDAT+cocaine: -0.412

What do the screens show for `O=S(=O)(NCc1ccc2c(c1)OCO2)c1cccc2cccnc12`?
CYP2C9 activ: 2.7*; CYP2C9 inh: -170.0; hDAT+cocaine: 1.41; D1 allo mod: 0.755; CYP2C19 inhib: 63.9*; CYP2C19 act: 0.4

Results for Cc1nc2c3c(-c4ccccc4)c(-c4ccccc4)oc3ncn2n1 ?
CYP2C9 activ: 0.9; CYP2C9 inh: 11.2; D1 allo mod: 1.07; CYP2C19 inhib: 1.4; CYP2C19 act: 1

How did O=C(OCc1nnc(-c2ccccc2)o1)c1cc(=O)c2ccccc2o1 do in these assays?
CYP2C9 activ: 1.1; CYP2C9 inh: -5.3; hDAT+cocaine: -1.11; D1 allo mod: -0.229; CYP2C19 inhib: 0.3; CYP2C19 act: 1

Results for CCCN1C(=O)c2cc(C(=O)NC3CCCCCC3)ccc2C1O (configuration not stated) ?
CYP2C9 activ: 1.1; CYP2C9 inh: -6.8; hDAT+cocaine: 0.519; D1 allo mod: -3.18*; CYP2C19 inhib: 1.7; CYP2C19 act: 1

How did CCCCNc1ccc(C(CC(N)=O)NC(=O)Cc2ccc(Br)cc2)cc1[N+](=O)[O-] (configuration not stated) do in these assays?
hDAT+cocaine: -0.00763

How did O=C(Nc1ccccc1Cl)C1CCCN(S(=O)(=O)c2ccc(F)cc2)C1 (configuration not stated) do in these assays?
CYP2C9 activ: 0.7; CYP2C9 inh: 31.6; hDAT+cocaine: -0.36; CYP2C19 inhib: 71.3*; CYP2C19 act: 0.3

What do the screens show for `Cc1ccc(C)c(C(=O)CN2C3=NCCCN3c3ccccc32)c1`?
CYP2C9 activ: 1.2; CYP2C9 inh: -15.1; hDAT+cocaine: 0.146; CYP2C19 inhib: -4.9; CYP2C19 act: 1

How did COc1ccc(C2C(C(C)=O)=C(O)C(=O)N2c2ccc(Br)cn2)cc1 (configuration not stated) do in these assays?
CYP2C9 activ: 0.9; CYP2C9 inh: 8.2; hDAT+cocaine: -0.628; CYP2C19 inhib: 2.5; CYP2C19 act: 1

How did CCOC(=O)c1ccccc1-n1c(C)cc(C2N=C(N)Nc3nc4ccccc4n32)c1C (configuration not stated) do in these assays?
CYP2C9 activ: 0.7; CYP2C9 inh: 33.6; hDAT+cocaine: 1.16; CYP2C19 inhib: 28.9; CYP2C19 act: 0.7

What do the screens show for `O=C(NC1CC1)C1CCN(c2ccc(S(=O)(=O)N3CCOCC3)cc2Cl)CC1`?
CYP2C9 activ: 0.2; CYP2C9 inh: 78.1*; hDAT+cocaine: -0.0396; D1 allo mod: -0.646; CYP2C19 inhib: 49.8; CYP2C19 act: 0.5

How did CCOc1ccc(C2C(C#N)=C(N)Oc3n[nH]c(C)c32)cc1OC(=O)C1CC1 (configuration not stated) do in these assays?
CYP2C9 activ: 0.9; CYP2C9 inh: 8.2; hDAT+cocaine: -1.14; D1 allo mod: -0.615; CYP2C19 inhib: 16.5; CYP2C19 act: 0.8
